Assay results: PubChem BioAssay AID624255 (Broad Institute, 2012)
Out of some 77,000 compounds screened, about 4,600 (6%) were called active. Not shown: some 1% with an inconclusive outcome. Only a selection was taken, and actives are over-represented in it overall. A number with no mark means an inactive call.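 How the source made its calls: active means mean inhibition above about 93%, with at least 55% of replicates each passing it (limit read from the data, passing the limit was not always enough); inconclusive means only one of those two conditions holds; inactive means neither condition holds.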

Test: growth inhibition of T. cruzi in host fibroblasts – cell-based, beta-gal Tulahuen parasites, NIH3T3 host, luminescence, primary screen (AID 624255)
Conditions: T. cruzi beta-gal in NIH3T3, GalScreen luminescence, 90 h; at 8.34 µM; active compounds read high

| Compound | inhibition |
| --- | --- |
| COC(=O)C[C@@H]1CC[C@H]2[C@@H](COC[C@H](O)CN2C(=O)Nc2ccccc2OC)O1 | -19.2% |
| CN1[C@@H]2c3ccc(C4=CCCCC4)c(=O)n3C[C@H]1[C@H](CO)[C@H]2C(=O)NCc1ccc(F)cc1 | 66.5% |
| C[C@H](O)C#Cc1ccc2c(c1)O[C@H](CN(C)C(=O)C1CC1)[C@@H](C)CN([C@H](C)CO)S2(=O)=O | 13.9% |
| C[C@H](O)C#Cc1ccc([C@H]2[C@H]3CN(S(=O)(=O)Cc4ccccc4)CCCCN3[C@H]2CO)cc1 | 110% (active) |
| O=C(C[C@@H]1C[C@H]2c3cc(NC(=O)CC4CC4)ccc3O[C@H]2[C@@H](CO)O1)NCc1ccc2c(c1)OCO2 | 30.3% |
| O=C(C1CCCC1)N1CCCCN2[C@@H](CO)[C@H](c3ccc(-c4cccc(F)c4)cc3)[C@@H]2C1 | 111% (active) |
| C/C=C/c1ccc([C@H]2[C@H]3CN(S(=O)(=O)c4ccccc4)CCCCN3[C@H]2CO)cc1 | 123% (active) |
| CO[C@@H]1CN(C)C(=O)c2ccc(NC(=O)c3ccc(F)cc3)cc2OC[C@H](C)N(C(=O)c2ccc(F)cc2)C[C@@H]1C | 33.4% |
| COCC(=O)N1C[C@@H]2[C@H](c3ccccc31)[C@@H](CO)N2C(=O)C1CC1 | 65.2% |
| C[C@@H]1CCCCO[C@H](CN(C)Cc2ccccc2)[C@H](C)CN([C@H](C)CO)C(=O)c2cc(NS(=O)(=O)c3ccc(Cl)cc3)ccc2O1 | 109% (active) |
| OC[C@@H]1[C@H](c2ccc(C#CC3CC3)cc2)[C@@H]2CN(CCC(F)(F)F)CCCCN12 | 99.5% (active) |
| COc1ccc(-c2ccc3c(c2)[C@@H]2[C@@H](CCN2C(=O)c2cccc(F)c2)[C@H](CO)N3)cc1 | 29.7% |
| C[C@@H]1CN([C@@H](C)CO)C(=O)c2cc(NS(=O)(=O)c3cn(C)cn3)ccc2O[C@@H](C)CCCCO[C@H]1CN(C)S(=O)(=O)c1cn(C)cn1 | -14.8% |
| COCC(=O)N(C)C[C@@H]1Oc2ncc(C#Cc3ccccc3OC)cc2C(=O)N([C@@H](C)CO)C[C@H]1C | 113% (active) |
| O=C(c1cccc(F)c1)N1CCCCN2[C@H](CO)[C@@H](c3ccc(-c4cncnc4)cc3)[C@H]2C1 | 44.2% |
| N#C[C@@H]1[C@@H](c2ccc(C3=CCCC3)cc2)[C@@H](CO)N1C(=O)C1CCCC1 | 34.1% |
| Cc1ccc(S(=O)(=O)Nc2ccc3c(c2)C(=O)N([C@@H](C)CO)C[C@@H](C)[C@H](CN(C)Cc2ccc(C(F)(F)F)cc2)O3)cc1 | 42.1% |
| C[C@@H]1CN([C@H](C)CO)S(=O)(=O)c2ccc(C#CC3CCCC3)cc2O[C@@H]1CN(C)Cc1cccnc1 | 118% (active) |
| C[C@@H]1CN([C@@H](C)CO)C(=O)Cc2cc(NC(=O)Cc3ccccc3)ccc2O[C@@H]1CN(C)Cc1ccc(Oc2ccccc2)cc1 | 12.2% |
| COc1ccc(-c2ccc3c(c2)[C@@H]2[C@@H](CCN2S(=O)(=O)c2ccccc2F)[C@H](CO)N3)cc1 | 36.8% |
| C[C@H](O)C#Cc1ccc2c(c1)O[C@H](CN(C)Cc1cncnc1)[C@H](C)CN([C@@H](C)CO)S2(=O)=O | 36.8% |

| Compound | inhibition |
| --- | --- |
| C[C@@H]1CCCCO[C@H](CN(C)CC2CC2)[C@@H](C)CN([C@H](C)CO)C(=O)c2cc(NC(=O)Nc3ccc(F)cc3)ccc2O1 | 18.3% |
| C[C@H]1CCCCO[C@H](CN(C)CC2CCCCC2)[C@@H](C)CN([C@@H](C)CO)C(=O)c2cc(NS(=O)(=O)c3ccc(Cl)cc3)ccc2O1 | 88% |
| CCS(=O)(=O)Nc1ccc2c(c1)C(=O)N(C)[C@H]1CC[C@H](CC(=O)N[C@@H]3CCN(Cc4ccccc4)C3)O[C@H]1CO2 | 71.7% |
| C[C@@H]1CCCCO[C@H](CN(C)S(=O)(=O)c2cccs2)[C@H](C)CN([C@@H](C)CO)C(=O)c2cc(NS(=O)(=O)c3cccs3)ccc2O1 | -8.67% |
| C[C@@H]1CN([C@@H](C)CO)S(=O)(=O)c2ccc(C3=CCCC3)cc2O[C@@H]1CN(C)Cc1ccncc1 | 69.1% |
| COc1ccc(S(=O)(=O)Nc2ccc3c(c2)CC(=O)N([C@H](C)CO)C[C@H](C)[C@H](CN(C)Cc2ccc(C(F)(F)F)cc2)O3)cc1 | 75% |
| O=C(NC[C@@H]1[C@H](c2ccccc2)[C@H](CO)N1CC1CCCC1)c1cccnc1 | 15.8% |
| CCCNC(=O)[C@@H]1[C@@H](CO)[C@@H]2Cn3c(cccc3=O)[C@H]1N2C(=O)Nc1cc(F)ccc1F | 81.1% |
| Cc1ccccc1-c1ccc2c(c1)O[C@H](CN(C)C)[C@H](C)CN([C@@H](C)CO)S2(=O)=O | 15.2% |
| CO[C@@H]1CN(C)C(=O)c2ccc(NC(=O)c3ccc(F)cc3)cc2OC[C@H](C)NC[C@@H]1C | -9.72% |
| COCC#Cc1ccc2c(c1)O[C@@H](CN(C)Cc1cccnc1)[C@@H](C)CN([C@H](C)CO)S2(=O)=O | 70% |
| C[C@@H]1CN([C@H](C)CO)S(=O)(=O)c2ccc(C3=CCCC3)cc2O[C@H]1CN(C)Cc1ccccc1F | 118% (active) |
| CC(=O)N(C)C[C@H]1Oc2cc(C#CCN(C)C)ccc2S(=O)(=O)N([C@H](C)CO)C[C@H]1C | 56.9% |
| C[C@@H]1CN([C@H](C)CO)C(=O)c2cc(NC(=O)CCCN(C)C)ccc2O[C@@H](C)CCCCO[C@@H]1CN(C)Cc1ccncc1 | 14.7% |
| COc1ccc(NC(=O)N(C)C[C@H]2Oc3c(NC(=O)NC(C)C)cccc3C(=O)N([C@@H](C)CO)C[C@H]2C)cc1 | 39.4% |
| C[C@@H]1CN([C@@H](C)CO)S(=O)(=O)c2ccc(C#Cc3ccc(F)cc3)cc2O[C@@H]1CN(C)CC1CC1 | 11.3% |
| COc1cccc(NC(=O)N(C)C[C@H]2Oc3ncc(C4=CCCCC4)cc3C(=O)N([C@H](C)CO)C[C@H]2C)c1 | -8.07% |
| C[C@@H](NC(=O)[C@H]1[C@H](CO)[C@H]2Cn3c(cccc3=O)[C@H]2N1C(=O)C1CC1)c1ccccc1 | -11.1% |
| CC(C)NC(=O)Nc1ccc2c(c1)C(=O)N([C@@H](C)CO)C[C@@H](C)[C@@H](CN(C)S(=O)(=O)c1ccc(F)cc1)OCCCC[C@H](C)O2 | -55.2% |
| CN1c2ccc(-c3ccccc3)cc2[C@@H]2[C@@H](CCN2C(=O)c2ccccc2)[C@H]1CO | 62.4% |
